Reference: PubChem BioAssay AID1159580 (chemical genetic matrix, 2015)
Values joined by “and” are separate entries in the source; they are usually repeats but may differ in a detail not shown here. Identical values can stand only once. Among all 5,500 compounds or so, about 2,000 (36%) were called active. About 18% were inconclusive and are not listed. Cut-off read from the data, not from the text of the source: active = normalized growth mostly below about 0.91 (no sharp cut-off); inconclusive = no clear call, values can overlap the other calls; inactive = mostly above about 0.92. The list shows a part of the results.

Experiment: chemical genetic growth profiling, strain panel (AID 1159580);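 note: tested at 20 µM; growth read once vehicle control cultures reached saturation at 30 °C; 1 = growth at the plate median or of vehicle wells; lower values mean less growth of the strain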
Details: S. cerevisiae deletion strains, growth OD

Measured: normalized growth

C=CCc1ccccc1OCC(O)CNC(C)C (stereo not given)
inactive: locus YAL013W, strain DEP1, hits give low values 1 and 0.978 | locus YAL021C, strain ccr4, hits give low values 1 | locus YAL026C, strain drs2, hits give low values 1 | locus YAL030W, strain snc1, hits give low values 0.995 | locus YAL040C, strain CLN3, hits give low values 0.974 | locus YBL061C, strain skt5, hits give low values 1 | locus YBR009C, strain hhf1, hits give low values 0.971 | locus YBR021W, strain FUR4, hits give low values 0.998 | locus YBR023C, strain chs3, hits give low values 1 | locus YBR171W, strain sec66, hits give low values 0.99 | locus YBR229C, strain ROT2, hits give low values 1 | locus YBR231C, strain swc5, hits give low values 0.987 | locus YBR279W, strain paf1, hits give low values 1 | locus YCL011C, strain gbp2, hits give low values 0.998 | locus YCL016C, strain dcc1, hits give low values 0.993 | locus YCL029C, strain bik1, hits give low values 1.02 | locus YCL061C, strain MRC1 (second series), hits give low values 1 | locus YCL061C, strain MRC1, hits give low values 0.999 | locus YCL069W, strain vba3, hits give low values 0.994 | locus YCR088W, strain abp1, hits give low values 0.992 | locus YDL005C, strain med2, hits give low values 0.995 | locus YDL035C, strain GPR1, hits give low values 0.991 | locus YDL040C, strain nat1, hits give low values 0.995 | locus YDL074C, strain BRE1, hits give low values 1.01 | locus YDL101C, strain DUN1, hits give low values 1.01 | locus YDL134C, strain PPH21, hits give low values 1.01 | locus YDL185W, strain tfp1, hits give low values 1 | locus YDL192W, strain arf1, hits give low values 1.02 | locus YDR001C, strain nth1, hits give low values 1 | locus YDR069C, strain doa4, hits give low values 0.979 | locus YDR101C, strain arx1, hits give low values 1.01 | locus YDR137W, strain rgp1, hits give low values 0.998 | locus YDR150W, strain NUM1, hits give low values 1 and 1.02 | locus YDR159W, strain sac3, hits give low values 0.993 | locus YDR162C, strain NBP2, hits give low values 1 | locus YDR195W, strain ref2 0.913 | locus YDR297W, strain sur2, hits give low values 1 | locus YDR318W, strain mcm21, hits give low values 1.01 | locus YDR334W, strain swr1, hits give low values 0.997 | locus YDR335W, strain msn5, hits give low values 1 | locus YDR363W, strain ESC2, hits give low values 0.973 | locus YDR388W, hits give low values 1 | locus YDR392W, strain spt3, hits give low values 0.86 | locus YDR502C, strain sam2, hits give low values 1.01 | locus YEL003W, strain gim4, hits give low values 0.992 | locus YEL037C, strain rad23, hits give low values 0.997 | locus YEL061C, strain CIN8 (second series), hits give low values 1 | locus YEL061C, strain CIN8, hits give low values 1 | locus YER002W, strain NOP16, hits give low values 0.975 | locus YER015W, strain faa2, hits give low values 0.995 | locus YER016W, strain bim1, hits give low values 0.985 | locus YER110C, hits give low values 1.02 | locus YER111C, strain swi4, hits give low values 0.986 | locus YER155C, strain BEM2 (second series), hits give low values 0.968 | locus YER155C, strain BEM2, hits give low values 0.999 | locus YER167W, strain BCK2, hits give low values 1 | locus YFR010W, strain ubp6, hits give low values 1 | locus YGL078C, strain dbp3, hits give low values 1.01 | locus YGL086W, strain mad1, hits give low values 1 | locus YGL167C, strain pmr1, hits give low values 0.998 | locus YGL173C, strain kem1, hits give low values 0.997 | locus YGL227W, strain vid30, hits give low values 0.987 | locus YGL240W, strain doc1, hits give low values 0.983 | locus YGL248W, strain PDE1, hits give low values 0.998 | locus YGL253W, strain hxk2, hits give low values 1 | locus YGR078C, strain PAC10, hits give low values 1.01 | locus YGR135W, strain pre9, hits give low values 1.02 | locus YGR229C, strain SMI1, hits give low values 0.974 | locus YGR252W, strain gcn5, hits give low values 0.98 | locus YHR013C, strain ard1, hits give low values 0.943 | locus YHR027C, strain rpn1, hits give low values 1 | locus YHR030C, strain SLT2, hits give low values 1 and 0.989 | locus YHR079C, strain IRE1 (second series), hits give low values 1.01 | locus YHR079C, strain IRE1, hits give low values 0.972 | locus YHR094C, strain hxt1, hits give low values 1 | locus YHR129C, strain ARP1, hits give low values 1.01 | locus YHR142W, strain chs7, hits give low values 1.01 | locus YHR200W, strain rpn10, hits give low values 1 | locus YIL066C, strain RNR3, hits give low values 1.01 | locus YIL073C, strain SPO22, hits give low values 1.06 | locus YIL125W, strain kgd1, hits give low values 1.01 | locus YIR030C, strain dcg1, hits give low values 1.02 | locus YJL092W, strain hpr5, hits give low values 1 | locus YJL095W, strain BCK1 (second series), hits give low values 0.995 | locus YJL095W, strain BCK1, hits give low values 1.02 and 0.978 | locus YJL115W, strain asf1, hits give low values 1 | locus YJL129C, strain trk1, hits give low values 0.998 | locus YJL134W, strain LCB3, hits give low values 0.997 | locus YJL154C, strain vps35, hits give low values 0.99 | locus YJL164C, strain tpk1, hits give low values 1.01 | locus YJL166W, strain qcr8, hits give low values 1 | locus YJL168C, strain set2, hits give low values 1.01 | locus YJL187C, strain SWE1 (second series), hits give low values 1.02 | locus YJL187C, strain SWE1, hits give low values 1.01 | locus YJR043C, strain POL32, hits give low values 1
